Source: PubChem BioAssay
This is a sample that favours compounds with a hit; in the whole collection about 2.8% have one here.
IP6K1 inh: inhibitors of human IP6K1; IP6K1 kinase, ADP-Glo luminescence, 2 h; stronger effect = lower value; hit rate 0.81% among 140,000; Q92551; activity change, % (series mostly up to about 58 µM); AID 1645851; in the data active = activity change below about -25%; note: % is set by controls: 0 for no effect and ±100 for the full control effect
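ADP-Glo luminescence measures ADP made by human IP6K1 during a 2 h RT reaction with ATP/IP6 (mix at 1.3 mM/130 uM); top library doses 57.5 and 19.1 uM final.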
KDM5B inhibitor: inhibitors of human KDM5B histone demethylase; Potency, µM (series often up to 57.7 µM), usual class: inhibitors; Q9UGL1; AID 1347165; KDM5B demethylase, FDH-coupled NADH fluorescence (FDH is formaldehyde dehydrogenase); hit rate 2.6% among 220,000; active = well fitted inhibition curve with a large enough effect; inconclusive = small, poorly fitted or top-dose-only effect; inactive = no such curve, though single readings can be large or run the other way; note: potency is the fitted concentration of half-maximal effect; 0% is about no effect; nearly all actives have a fitted effect of over 70% in size
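Compound dilutions met 200 nM (final) KDM5BΔAP for 10 min at room temperature before substrate addition. The substrate mix held 12.5 µM H3K4me3 with cofactors 25 µM α-ketoglutarate and 50 µM Fe²⁺. NADH signal gain over 30 min defined activity.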
* marks the source's active call; other numbers are inactive results; i = inactive; ? = inconclusive; nt = no result shown; ! = not confirmed by another sample; [ ] = another dose, or the depositor's remark.

SMILES | IP6K1 inh | KDM5B inhibitor
C[C@@H]1C[C@@H]2O[C@H]2CCCCC(=O)Cc2cc(O)cc(O)c2C(=O)O1 | nt | i
N#Cc1cc(C(=O)c2cc(Cl)ccc2O)cn(C2CC2)c1=O | nt | i
COC[C@@H]1CN(C(=O)c2ccncc2)C[C@H]1c1ccncc1 | 4 | i
COc1ccc(-c2ncc3c(n2)OCCN(Cc2ccccc2)C3=O)cc1 | -13 | i
CC(C)N1C[C@@H]2OCC(=O)N(CC3CCCCC3)[C@@H]2C1 | -2 | ?
O=C(NC1CCN(c2nnc3ccccn23)CC1)c1ccc(Cl)s1 | 6 | 25µM*
CCCOC(=O)c1ccc(NC(=O)NC(c2cccc(F)c2)c2nccn2C)cc1 (stereo not drawn) | nt | i
CN(C)c1ncc2c(n1)C(C)(C(=O)Nc1ccc(Cl)cc1)CCC2 (stereo not drawn) | -12 | 35µM*
CCCOc1ccc(C2c3c(oc4ccccc4c3=O)C(=O)N2c2nnc(C(C)C)s2)cc1 (stereo not drawn) | -15 | i[11.5 µM]
O=C(NCc1cccs1)c1ccc2nccn2c1 | -14 | 35µM*
CN(C)[C@@H]1CN(Cc2cccc(F)c2F)CC[C@@H]1CNC(=O)C1CC1 | 25 | i
O=C(NC1CC(c2cc(NCCO)ncn2)C1)c1cc2ccccc2[nH]1 (stereo not drawn) | 9 | 28µM*
COc1ccccc1CCC(=O)NCc1nnc2ccc(-c3ccc(C)cc3)nn12 | -8 | i
CN1CC2(CCN(C(=O)c3cc(-n4cccn4)ccc3Cl)CC2)OC1=O | -1 | i
CCc1cccc(CC)c1NC(=O)C(C)Sc1ccccc1 (stereo not drawn) | nt | i
Cn1c2c(c3cc(F)ccc31)CN(C(=O)Nc1ccc(F)c(Cl)c1)CC2 | -8 | 32µM*
COc1cccc(C(=O)CC(CC(=O)c2cccc(OC)c2)c2ccccc2C(=O)O)c1 | nt | i
COc1cccc(Cl)c1-c1nccc2c(=O)cc(N(C)C)oc12 | -18 | i
CC(C)(C)CC(=O)N1C[C@@H](NC(=O)Nc2ccc(F)cc2F)C[C@H]1C(=O)N[C@H](Cc1ccccc1)C(N)=O | -1 | i
COCC(=O)NC[C@H]1CCN(Cc2ccccn2)C[C@H]1N(C)C | -3 | ?
COc1cccc(CN2CCNc3cnc(OCc4cccnc4)cc3C2)c1 | -13 | 35µM*
CCNC(=O)N[C@@H]1C=C[C@@H](c2c(C)nn(CCC#N)c2C)C1 | 11 | ?
Cc1noc(-c2ccc3c(c2)OCO3)c1C(=O)NCCCOC(C)C | 13 | ?
COc1ccccc1-c1nc(-c2c(C)noc2C)cc2cc(CN(C)C)oc12 | 19 | 35µM*
Cc1onc(C(=O)NCc2ccc3[nH]c(-c4ccc(F)cc4)c(C)c3c2)c1CO | -3 | ?
SMILES | IP6K1 inh | KDM5B inhibitor
c1cncc(-c2ccnc(NCCc3noc(C4CCCC4)n3)n2)c1 | 40 | 32µM*
CC(SC(C)c1ccccc1F)C(N)=O (stereo not drawn) | nt | i
COc1ccc(Br)cc1COC(=O)COc1ccc(C(C)=O)cc1 | nt | i
COCCOc1ncccc1-c1noc([C@@H]2CCCN2Cc2ccc(CO)o2)n1 | -12 | ?
O=C(c1cccnc1)N1CCN2C(=O)N(C3CCCCC3)C[C@H]2C1 | 3 | i
Cc1ccc(C)c(C(=O)NCCn2ccn3nc(-c4cc(C)ccc4C)cc3c2=O)c1 | 0 | 32µM*
Cc1noc(C)c1-c1cc2c(cc(C)n2CCN(C)C)c(-c2cccnc2)n1 | -3 | 32µM*
O=C1Nc2ccc(Br)cc2C(=O)N2CCN(C(=O)c3ccccc3)C[C@H]12 | -2 | i
CC(C)S(=O)(=O)CCNc1nccc(-c2cccnc2)n1 | -4 | 32µM*
Cc1ccc(NC(=O)CCNc2c(C)nc3cnccn23)c(F)c1 | 15 | 25µM*
COc1ccc(NC(=O)c2cc3c(N4CCSCC4)nc(C)cn3n2)cc1OC | -17 | 28µM*
CC1(C)[C@H]2CC=C(CN3CCC(CCC(=O)N4CCN(c5ccccc5)CC4)CC3)[C@@H]1C2 | 0 | i
CC1(C(=O)NCc2cccnc2)CCCc2cnc(Nc3ccccc3)nc21 (stereo not drawn) | -1 | i
CCOC(=O)C1(C)C=C(Nc2ccc(C(C)=O)cc2)C(=O)N1c1ccc(C(C)=O)cc1 (stereo not drawn) | nt | i
Cn1ncc2c(C(=O)NCc3ccc(F)cc3)cc(-c3ccc(Cl)nc3)nc21 | -1 | 79µM*
O=C1NC(C(=O)NC2CCCC2)Cn2cccc21 (stereo not drawn) | -9 | i
CCCc1noc(-c2ccn3c(CNC(=O)CCC4CCCC4)nnc3c2)n1 | 16 | 3.5µM*
Cc1nc(CC(=O)N2CC[C@@H](NC(=O)c3cnccn3)[C@H](O)C2)cs1 | -4 | i
O=C1CC(C(=O)N2CCN(S(=O)(=O)c3c(Cl)cccc3Cl)CC2)c2ccccc2N1 (stereo not drawn) | nt | i
Cc1noc(C)c1-c1cc2c(cc(C)n2C)c(NC2CCN(C)CC2)n1 | -12 | i
CC(=O)Nc1cccc(C(=O)OCC(=O)N2CCOCC2)c1 | nt | i
COc1ccc(-c2cc3c(ccn3C)c(C(=O)NCCc3cnc[nH]3)n2)cn1 | -9 | 35µM*
CCOC(=O)CCNC(=O)N1CCc2c(nc(-c3ccccc3)[nH]c2=O)C1 | 34 | i
Cc1ccc(-n2ncc3c(Nc4cccc(C(F)(F)F)c4)ncnc32)cc1C | -1 | ?
O=C(NCc1cccnc1)c1nc(-c2ccc(F)cc2)c2ccccn12 | 22 | 28µM*
SMILES | IP6K1 inh | KDM5B inhibitor
COc1cc2c(cc1OC)C(C[C@H]1CN(C(=O)c3ccccc3)CC[C@H]1CC(=O)O)=NCC2 | 8 | i
Cc1ccc(-c2ccc3nnc(CNC(=O)C4CCCCC4)n3n2)cc1 | 48 | ?
Cc1ccc(Cc2ccccc2C(=O)N2CCOC(C(F)(F)F)C2)cc1 (stereo not drawn) | -7 | i
Cc1noc(-c2cccn3c(CNC(=O)c4ccccc4C)nnc23)n1 | 4 | 28µM*
CN(C)C(=O)c1ccc(NC(=O)c2cc(-c3ccncc3)nc3ccccc23)cc1 | nt | i
Cc1cccc(C)c1NC(=O)CN(C)C(=O)c1nc(-c2ccccc2)oc1C | nt | i
Cc1cccc(CN2CCCC3(CCN(c4nc5ccccc5o4)C3)C2=O)c1 (stereo not drawn) | 8 | i
C[S+](=O)([O-])NCc1nnc2n1C(C(=O)NCc1ccc(Cl)cc1)CC2 (stereo not drawn) | -1 | nt
CC1(COc2ccc3[nH]ccc3c2)COc2ccc(C(=O)N3CC(O)C3)cc2N1 (stereo not drawn) | -2 | 35µM*
COc1ccc(Cl)cc1-c1ccc2c(c1)C(=O)N1CCN(C(=O)CO)C[C@@H]1C(=O)N2 | 4 | 35µM*
Oc1ccccc1CN[C@H]1[C@H](O)[C@@H](N2CCN(c3ccccc3)CC2)[C@@H]2OC[C@H]1O2 | 6 | ?
CCn1c2c(c(=O)n3ncc(C(=O)Nc4cc(Cl)ccc4OC)c13)CN(Cc1ccc(OC)cc1)CC2 | -14 | ?
COc1ccc(CN(Cc2ccco2)c2cnc(S(C)(=O)=O)nc2C(=O)Nc2ccc(C)c(C)c2)cc1 | 24 | i
CCCN1CCN(C(=O)Cn2c(C)ccc(NC(=O)Nc3ccccc3)c2=O)CC1 | 2 | 25µM*
COCC1CN(C2CCC2)CC12CCN(C(=O)c1sc(C)nc1C)CC2 (stereo not drawn) | 5 | nt
C=CCOc1ccc(NC(=O)c2ccc(OC)cc2)cc1 | nt | i
O=C(NCc1nnc2c(-c3nc(C4CC4)no3)cccn12)C1CCC1 | 2 | 28µM*
CN(C)CCCOCC1(C)COc2ccc(C(=O)Nc3cccc(Cl)c3)cc2N1 (stereo not drawn) | -1 | 32µM*
N#Cc1ccc(C(=O)NCCc2ccco2)cc1 | nt | i
